{"source": "paper PMC5540273", "about": "(PLoS ONE, 2017);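 further: KINOMEscan kinase panel screen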"}
{"tested_on": "ABL1-nonphosphorylated", "details": "concentration: 1 μM, replicates: in singlicate; n = 1", "units": {"%Inh": "%"}}
{"smiles": "CCCCc1nn2ncccc2c1-c1ccnc(NC2CC2)n1", "note": "[GW684374]", "%Inh": 0}
{"smiles": "COC(=O)C(NC(=O)NC1CCN(c2ccnc(Nc3ccc(F)cc3)n2)C1)c1ccccc1", "note": "(stereo not drawn) [GSK1379712]", "%Inh": 0}
{"smiles": "O=c1cc(N2CCOCC2)nc2n(Cc3ccccc3F)ccn12", "note": "[GSK2297428]", "%Inh": 0}
{"smiles": "CS(=O)(=O)Cc1ccc(Nc2nccc(-c3c(-c4cccc(NC(=O)C5CCCCC5)c4)nn4ncccc34)n2)cc1", "note": "[GSK350559]", "%Inh": 8}
{"smiles": "Cc1cnc(N)c(/C=C/c2cncc(C(=O)NCCc3ccc(Cl)cc3Cl)c2)c1.Cl", "note": "[GSK190937]", "%Inh": 39}
{"smiles": "CS(=O)(=O)CCNCc1nc(-c2ccc3ncnc(Nc4ccc5c(cnn5Cc5ccccc5)c4)c3c2)cs1.Cl.Cl", "note": "[GW569716]", "%Inh": 68}
{"smiles": "CC[C@@H]1CO[C@H](C(=O)Nc2ccccc2)CN1c1cc(-c2ccc3c(N)n[nH]c3c2)nc(NC)n1", "note": "[GSK2376236]", "%Inh": 0}
{"smiles": "CC(=O)c1c(C)c2cnc(Nc3ccc(N4CCNCC4)cn3)nc2n(C2CCCC2)c1=O", "%Inh": 28}
{"smiles": "COc1ccc(-c2coc3ccc(-c4nnc(C)o4)cc23)cc1", "%Inh": 32}
{"smiles": "Cc1c(Cn2c(C)c(C)n3c(=O)cc(N4CCOCC4)nc23)cccc1C(F)(F)F", "note": "[GSK2328680]", "%Inh": 0}
{"smiles": "CNc1cc(-c2ccc3c(N)n[nH]c3c2)nc(N)n1", "note": "[GSK2224810]", "%Inh": 0}
{"smiles": "Cc1ccc(NC(=O)c2ccc(Cl)cc2)cc1-c1ccc(C(=O)Nc2ccncc2)cc1", "note": "[GSK1398467]", "%Inh": 0}
{"smiles": "CCn1c(-c2ccccc2)nc2cnccc21", "note": "[SB-733416]", "%Inh": 0}
{"smiles": "CN1c2ccc(-c3ccc(C(N)=O)cc3)cc2-c2[nH]ncc2S1(=O)=O", "%Inh": 36}
{"smiles": "CS(=O)(=O)CCNCc1nc(-c2ccc3ncnc(Nc4ccc(OCc5ccccc5)c(Cl)c4)c3c2)cs1.Cl", "note": "[GW582764]", "%Inh": 0}
{"smiles": "COC(=O)c1cccc(NC(=O)NC2CCN(c3ccnc(Nc4ccc(OC)cc4)n3)C2)c1", "note": "(stereo not drawn) [GSK1379746]", "%Inh": 0}
{"smiles": "NS(=O)(=O)c1cccc(N/C=C2\\C(=O)Nc3ccc(S(=O)(=O)Cc4c(Cl)cccc4Cl)cc32)c1", "note": "[GSK398099]", "%Inh": 0}
{"smiles": "CC(=O)c1cccc(NC(=O)NC2CCN(c3ccnc(Nc4ccc(F)cc4)n3)C2)c1", "note": "(stereo not drawn) [GSK1379710]", "%Inh": 0}
{"smiles": "O=C1NC(=O)C(c2ccc(Cl)cc2)=C1Nc1cccc(Cl)c1", "note": "[SB-317651]", "%Inh": 47}
{"smiles": "Cc1ccc(-c2nc(Nc3ccncc3)c3ccccc3n2)s1", "note": "[GSK189015]", "%Inh": 0}
{"smiles": "Cn1cnc2c(N)ncnc21", "note": "[SKF-97623]", "%Inh": 21}
{"smiles": "CNc1nc(-c2ccc3c(N)n[nH]c3c2)cc(N2C[C@@H](C(=O)NC3CCCCC3)OC[C@H]2C)n1", "note": "[GSK2375584]", "%Inh": 6}
{"smiles": "O=C(Nc1n[nH]c2nc(-c3ccco3)c(Br)cc12)C1CCN(Cc2ccccc2)C1.O=C(O)[C@H](O)[C@@H](O)C(=O)O", "note": "(stereo not drawn) [SB-742034]", "%Inh": 33}
{"smiles": "COc1ccc(Nc2nccc(NCCNC(=O)Nc3cc(C)ccc3C)n2)cc1", "note": "[GSK1379899]", "%Inh": 0}
{"smiles": "CC(C)c1cc(-c2ccc3c(N)n[nH]c3c2)nc(N)n1", "note": "[GSK2250882]", "%Inh": 0}
{"smiles": "O=C(Nc1n[nH]c2nc(-c3cccs3)c(Br)cc12)C1CCCC1", "note": "[SB-743341]", "%Inh": 48}
{"smiles": "O=C1NC(=O)C(c2ccc(Cl)cc2)=C1Nc1ccc(O)cc1", "note": "[SB-340867]", "%Inh": 28}
{"smiles": "COc1ccc(Nc2nccc(N3CCC(NC(=O)C(C)c4ccc(Cl)cc4)CC3)n2)cc1", "note": "(stereo not drawn) [GSK1379812]", "%Inh": 4}
{"smiles": "CC(C)c1ccc(O)cc1Nc1ccnc2ccc(C(F)(F)F)cc12", "note": "[GW482059]", "%Inh": 0}
{"smiles": "CCn1c(-c2c(N)noc2C)nc2cnccc21", "note": "[SB-737856]", "%Inh": 0}
{"smiles": "COc1ccc(Nc2nccc(N3CCC(NC(=O)C(C)c4ccc(Cl)cc4)C3)n2)cc1", "note": "(stereo not drawn) [GSK1379735]", "%Inh": 0}
{"smiles": "O=c1cc(N2CCOCC2)nc2n(Cc3cccc(Cl)c3Cl)c3ccccc3n12", "note": "[GSK2299009]", "%Inh": 0}
{"smiles": "CC(=O)c1c(C)c2cnc(Nc3ccn(C)n3)nc2n(C2CCCC2)c1=O", "%Inh": 0}
{"smiles": "Cc1nccc(-c2c(-c3ccc(F)cc3)ncn2CCCN2CCOCC2)n1.Cl", "note": "[SB-282975]", "%Inh": 26}
{"smiles": "COc1ccc(CSc2nnc(-c3ccc4c(c3)CCO4)o2)cc1", "%Inh": 28}
{"smiles": "Cc1ccc(NC(=O)Nc2ccc(Cl)cc2)cc1-c1ccc(C(=O)Nc2ccncc2)cc1", "note": "[GSK1398472]", "%Inh": 2}
